Test results published in PubChem BioAssay AID777 (Sanford-Burnham Center for Chemical Genomics, 2007).
The whole screen tested about 96,000 compounds, of which about 19,000 (20%) were called active. A selection follows. A number with no mark means an inactive call.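 Rule for the calls: active = blocking of liver enzyme CYP2C9 beyond about 50% at 5 µM (limit read from the data); inactive = the rest.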

target: Cytochrome P450 2C9 (Homo sapiens) (UniProt P11712); experiment: blockers of cytochrome P450 2C9 activity – biochemical, luminescence, ADME assay, primary screen (AID 777); conditions: CYP2C9 Supersomes, luciferin-H conversion, at 5 µM, active compounds read high
Sequence (P11712 whole entry, looked up): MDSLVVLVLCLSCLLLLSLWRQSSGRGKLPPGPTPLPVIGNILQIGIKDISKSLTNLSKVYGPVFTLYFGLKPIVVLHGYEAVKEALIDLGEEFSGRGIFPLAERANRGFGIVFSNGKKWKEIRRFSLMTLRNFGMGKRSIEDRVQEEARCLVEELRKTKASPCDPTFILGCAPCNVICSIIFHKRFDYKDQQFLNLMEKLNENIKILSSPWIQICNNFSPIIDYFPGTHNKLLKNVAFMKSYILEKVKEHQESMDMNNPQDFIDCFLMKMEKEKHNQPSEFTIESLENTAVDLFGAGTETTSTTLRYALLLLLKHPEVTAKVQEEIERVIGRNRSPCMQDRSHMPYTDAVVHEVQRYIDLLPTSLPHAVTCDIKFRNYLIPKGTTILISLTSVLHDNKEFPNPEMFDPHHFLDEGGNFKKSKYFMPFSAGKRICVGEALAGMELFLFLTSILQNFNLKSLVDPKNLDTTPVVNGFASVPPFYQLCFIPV

Compound | inhibition
COc1ccc(OCCCON2C(=O)c3ccccc3C2=O)cc1 | 7.6%
O=C(Nc1c(Cl)cccc1Cl)C1CCC1 | 0.8%
O=C(Oc1ccc([N+](=O)[O-])cc1)c1ccc2ccccc2n1 | -28.9%
CCn1c(SCC(=O)Nc2cccc(F)c2)nnc1-c1cc2cc(Br)ccc2o1 | 36%
CCCOC(=O)C1=C(C)NC2=C(C(=O)C(C(=O)OC)C(C)C2)C1c1ccc(N(C)C)cc1 (stereo not given) | 18.1%
O=C(Nc1ncccn1)c1cccs1 | -3.3%
CCOC(=O)c1cnc(-c2ccccc2)nc1Oc1ccc(C)cc1 | 65.7% (active)
COc1ccc(-c2cc3nc(C)c(CCC(=O)NC(C)CCc4ccco4)c(C)n3n2)c(OC)c1 (stereo not given) | 37.5%
CCCC(C)C(=O)Nc1ccc(NC(C)=O)cc1 (stereo not given) | 9.5%
COc1ccc(NC(=O)c2c(SC)nsc2SC)cc1 | 12.2%
c1ccc(Cc2nn3c(Cn4cnc5ccccc54)nnc3s2)cc1 | 24.4%
CSc1nsc(SC)c1NC(=O)OC1CCCCC1 | 21.9%
CC(C)(C)c1cc(C(=O)NCc2cccnc2)ccn1 | 12.2%
CC(C)(C)N1CC(c2nc3ccccc3n2Cc2ccc(F)cc2)CC1=O (stereo not given) | 22.8%
CCN(CC)c1ccc(C(=O)OCC(=O)c2ccco2)cc1 | -26.4%
Cc1cnc(NC(=O)CSc2nnc(C)s2)s1 | 8.4%
CCCC(O)(c1ccc(OC)cc1)C(CN(C)C)c1ccccc1 (stereo not given) | -8.2%
CCOC(=O)C1=C(c2ccccc2)N=C2SCC(=O)N2C1c1ccc(O)c(OC)c1 (stereo not given) | 33.1%
O=C(Cn1nc(Cc2cccnc2)c2ccccc2c1=O)NCC1CCCO1 (stereo not given) | 21.3%
CC1CCCCC1NC(=O)CSc1nnc(N)s1 (stereo not given) | -16.3%
CCOC(=O)NNC(=O)c1ccc(Cl)cc1 | 1.4%
S=C1SCN(CCN2CCOCC2)CN1Cc1ccccc1 | 22.3%
Cc1ccc2[nH]c(=O)c(-c3nc4c(C)cccn4c3NCc3ccco3)cc2c1 | 13%
Cc1ccc(C(=O)N/N=C/c2sc(=O)n(Cc3cccc(C(=O)O)c3)c2Cl)cc1 | 12.3%
CCOC(=O)c1c(N)c(C#N)nn1-c1ccccc1C(=O)OC | -2.3%

Compound | inhibition
Cn1cccc1C(=O)NC(=O)COC(=O)Cc1coc2ccc3ccccc3c12 | -91.7%
Cc1cc(C(=O)O)c(S(C)(=O)=O)s1 | -5.1%
Cc1ccc(N2CCN(c3ccc(C)cc3)C2c2ccccn2)cc1 | 1.3%
O=C(C(NS(=O)(=O)c1cccc2nsnc12)c1ccccc1)N1CCN(c2ccccn2)CC1 (stereo not given) | 78.6% (active)
CSCCC1NC2(C(=O)Nc3ccc(Cl)cc32)[C@@H]2C(=O)N(C3CCCC3)C(=O)[C@H]12 (stereo not given in full) | 76.1% (active)
Cc1ccc(C(=O)NC2CC(C)(C)NC(C)(C)C2)c(C)c1 | -6.6%
CCN1CCN(C(=O)c2ccccc2N(C)S(=O)(=O)c2ccc(C)cc2)CC1 | -1.6%
Cn1c(SCc2nc3ccccc3s2)nnc1-c1ccc2c(c1)OCO2 | 8.2%
O=C(CCn1c(=O)[nH]c2ccccc2c1=O)NCCCN1CCN(c2cccc(Cl)c2)CC1 | 29.1%
O=C(O)C1CCN(C(=O)OCc2ccccc2)CC1 | 5.6%
CCc1nc(C)cn1S(=O)(=O)c1cc(OC)c(C)cc1C | 7.6%
O=C(Nc1ccccc1[N+](=O)[O-])C1C(c2ccccc2)=C1c1ccccc1 | 18.8%
O=C(COc1ccccc1)Nc1nonc1NC(=O)COc1ccccc1 | 52% (active)
CC(=NC1CCN(Cc2ccccc2)CC1)c1c(O)[nH]c(=O)[nH]c1=O | -1.3%
CCCC(=O)Nc1ccccc1N1CCN(C(=O)c2ccccc2)CC1 | 35.7%
COc1cc(NS(=O)(=O)c2ccc(NC(C)=O)cc2)cc(OC)c1 | 43.7%
Cc1cccc2cc(C#N)c(N3CCCC3)nc12 | -2.2%
CCn1c(SCC(=O)Nc2nccs2)nnc1-c1ccncc1 | 28%
CCOC(=O)C1=C(CNC2CCCCC2)NC(=O)NC1c1cc(C)ccc1C (stereo not given) | 84.7% (active)
CC(C)CC(=O)N=C1SC2CS(=O)(=O)CC2N1CCc1ccccc1 (stereo not given) | 7.8%
Cc1cnc(NC(=O)C2CCCC2)s1 | 10.7%
CCC1(C)Cc2c(sc3[nH]c(=S)n(Cc4ccccc4)c(=O)c23)CO1 (stereo not given) | 34.5%
c1csc(CN2CCN(Cc3cccs3)C2c2cccs2)c1 | -9%
CN(C)c1ccc(CNC2C3CC4CC(C3)CC2C4)cc1 (stereo not given) | 4.8%
Cc1cc2c(=O)n(C)c(SCC(=O)c3cc4ccccc4o3)nc2s1 | 95.9% (active)

Compound | inhibition
CC1CN(C(=O)CN2C(=O)NC(C)(c3ccccc3)C2=O)CC(C)O1 (stereo not given) | -27.2%
CCOc1ccc(OCC)c(NC(=O)CN(C)S(=O)(=O)c2cccc3nsnc23)c1 | -23.4%
O=C(c1ccco1)N1CCN(C(=O)c2ccc(COc3ccc(F)cc3)o2)CC1 | 33.7%
Cc1nc(NC(=O)CCC(=O)O)sc1C(=O)N(C)C | 24.5%
C/C(=C\C(=O)c1ccc(Br)cc1)N1CCCCC1 | 2.1%
O=C(CNC(=O)c1ccc(Cl)cc1Cl)NCC(=O)Nc1ccccc1N1CCOCC1 | 57.6% (active)
Cc1ccc(SCC(=O)Nc2ncc(C)s2)cc1 | 35.5%
CCCC(=O)Nc1c(O)c2ccccc2[nH]c1=O | 5.2%
CCOc1ccc(N(CC(=O)NC2CCCCCC2)S(=O)(=O)c2c(C)[nH]c(=O)[nH]c2=O)cc1 | 1.3%
COC(=O)[C@@H](NC(=O)Nc1cc(Cl)ccc1C)C(C)C | 10%
CCOCCOC(=O)C1=C(C)N(C)C(=O)NC1c1ccccc1F (stereo not given) | -10.9%
Cc1nnsc1S(=O)(=O)Cc1ccccc1Cl | 3.2%
CC(C)(C)c1cc2cccnc2n1Cc1ccccc1 | 0.7%
Cc1ccccc1CN1CCN(C(=O)c2cccc(F)c2)CC1 | 85.6% (active)
N/C(=N\OC(=O)Nc1ccc(Cl)c(Cl)c1)c1ncc(C(F)(F)F)cc1Cl | -6.7%
C=C(C)Cn1c(N2CCN(CC)CC2)nc2c1c(=O)[nH]c(=O)n2C | -14.5%
Cc1cccc(NC(=S)Nc2ccc(Br)cc2)c1 | 2.2%
Nc1ncc(-c2cc3ccccc3oc2=O)s1 | 24%
Cc1ccccc1NC(=O)Cc1nnc(SCC(=O)N2CCN(c3ccccc3)CC2)n1C | 13.3%
O=C(CN1CCN(c2nc(-c3ccccc3)cs2)CC1)NCc1ccc2c(c1)OCO2 | 91.4% (active)
CCNC(=O)c1sccc1-n1cccc1 | 16.1%
COc1ccccc1C1C2=C(COC2=O)Nc2cc3c(cc21)OCO3 (stereo not given) | 28.2%
Cn1nc(-c2ccccc2)c(-c2nc(-c3ccc(Cl)cc3)no2)c1Cl | 0.9%
CN(C)c1ccnc2sc3c(=O)n(Cc4ccccc4)cnc3c12 | 49.6%
CC1CCCN(Cc2nc3c(c(=O)n(C)c(=O)n3C)n2CC(=O)c2ccccc2)C1 (stereo not given) | 11.2%

Compound | inhibition
Cc1ccccc1NC(=S)Nc1cccc([N+](=O)[O-])c1 | 22.3%
Cc1ccc(/C=N\n2c(-c3ccccc3)n[nH]c2=S)s1 | 13.6%
COCCCn1c(SCc2cccc(OC)c2)nc2cc(OC)c(OC)cc2c1=N | 71.3% (active)
Cc1noc(C)c1S(=O)(=O)NCCc1ccc(S(N)(=O)=O)cc1 | -3.8%
COCCOC(=O)C1=C(C)N=c2s/c(=C\c3cccs3)c(=O)n2C1c1cccs1 (stereo not given) | 41.5%
COC(=O)c1c(NC(=O)CSc2nncs2)sc2c1CCCCC2 | 91.9% (active)
Cc1cc(NC(=O)c2cnn3cccnc23)n(-c2ccccc2)n1 | 32%
O=C(CN1CCN(CC(=O)Nc2ccc3c(c2)OCO3)CC1)Nc1ccc(F)cc1 | 33.1%
C=CCn1c(Oc2ccc(C(=O)OC)cc2)nc2c1c(=O)n(C)c(=O)n2C | 8.4%
CC1(C)CC(CC(=O)O)C(=O)O1 (stereo not given) | 4.1%
Cc1ccc(S(=O)(=O)Nc2nc3ccccc3nc2N2CCc3ccccc3C2)cc1 | 96% (active)
CCn1c(NC(=O)c2ccccc2)c(-c2cccs2)c(=O)c2ccccc21 | 86.7% (active)
CCOc1ccc(-c2cn(S(=O)(=O)c3cccc4nsnc34)nc2N)cc1 | 62.6% (active)
CCn1c2ccccc2c2cc(NC(=O)C/C(C)=N/NC(=O)c3ccccc3N)ccc21 | -17.8%
CC12CCC(C(=O)N(CCC#N)CCC#N)(CC1=O)C2(C)C (stereo not given) | -10.7%
O=c1c2ccccc2nc2n1C1(CCCCC1)Cc1ccccc1-2 | 87.7% (active)
Cc1nc2nc3c(cn2n1)C(=O)CC(c1ccccc1)C3 (stereo not given) | 65.6% (active)
O=C(C1CCN(S(=O)(=O)c2cnc[nH]2)CC1)N1CCN(Cc2ccc3c(c2)OCO3)CC1 | 9.3%
O=C(Nc1cnccn1)c1cccnc1 | -0.8%
CC(=O)Nc1cc2ccc(OC(C)=O)cc2oc1=O | -29.1%
Cn1c(=O)cc(SCC(=O)N2CCN(C(=O)c3ccco3)CC2)c2ccccc21 | -14%
CCc1cc(C(c2ccccc2OC)N2CCOCC2)c(NC(=O)c2ccccc2)s1 (stereo not given) | 85.2% (active)
COc1ccc(OC)c2c1sc(=NC(=O)CN1C(=O)CCC1=O)n2C | 2.3%
O=C(N/N=C/C=C/c1ccccc1)C1CC1(c1ccccc1)c1ccccc1 (stereo not given) | 99.5% (active)
O=C(NCc1ccco1)C1CCCN(S(=O)(=O)c2cccc3nonc23)C1 (stereo not given) | 2.8%
